The panel holds about 83,000 compounds, 20% with a hit somewhere; the sample as a whole holds those more often.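 Each cell line was grown in a 96-well plate and treated with one concentration of compound for 48 hours. Values below 10 were considered active.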 Unmarked numbers belong to inactive results. Activity calls are given as the source filed them.

Among the test systems are SR leukemia; RPMI-8226 leukemia; OVCAR-8 ovarian; OVCAR-5 ovarian; OVCAR-4 ovarian; SK-OV-3 ovarian; IGROV1 ovarian; OVCAR-3 ovarian; HS 578T breast; NCI/ADR-RES ovarian; T-47D breast; MDA-MB-435 melanoma; SW-620 colon; MCF7 breast; HCT-116 colon; HCC-2998 colon; KM12 colon; BT-549 breast.
Holding throughout (assay): NCI-60 one-dose screen, 48 h (100 = growth as untreated, 0 = no growth, -100 = all killed)
Conditions in all cases: 10 µM unless noted

Consider `Cn1c(=O)c2c(ncn2CC[N+](C)(C)C)n(C)c1=O`, for which the growth with SR leukemia is 94.7%; in the experiment with RPMI-8226 leukemia, 104%; in the experiment on OVCAR-8 ovarian it was 105%; in the experiment on OVCAR-5 ovarian, 105%; with OVCAR-4 ovarian it was 105%; in the experiment with SK-OV-3 ovarian, 99.4%. Besides, the growth in the experiment with IGROV1 ovarian is 102%; with OVCAR-3 ovarian, 105%; in the experiment on HS 578T breast, 110%; in the experiment on NCI/ADR-RES ovarian, 102%; in the experiment with T-47D breast it was 88.8%; in the experiment on MDA-MB-435 melanoma it was 104%. The growth in the experiment with SW-620 colon was 106%; in the experiment with MCF7 breast it was 99.9%; with HCT-116 colon it was 100%; in the experiment with HCC-2998 colon it was 102%; with KM12 colon, 105%.
Take `CC1=C(NCCN2CCCC2)C(=O)c2c(OCc3ccc(F)c(Cl)c3)cccc2C1=O`: the growth with SR leukemia was -14.3% (active); in the experiment with RPMI-8226 leukemia it was 50.4%; in the experiment on OVCAR-8 ovarian, 74.8%; in the experiment on OVCAR-5 ovarian, 72.7%; in the experiment with OVCAR-4 ovarian it was 70.5%; in the experiment with SK-OV-3 ovarian, 93.7%. Moreover, the growth in the experiment on IGROV1 ovarian was 67.6%; in the experiment with OVCAR-3 ovarian it was 84%; with HS 578T breast, 79.7%; in the experiment on NCI/ADR-RES ovarian, 75.2%; in the experiment on T-47D breast, 62.7%; in the experiment with MDA-MB-435 melanoma, 40%. Further, the growth in the experiment with SW-620 colon was 78.8%; with MCF7 breast, 41.3%; in the experiment with HCT-116 colon, 31.6%; with HCC-2998 colon it was 80.7%; in the experiment with KM12 colon, 79.7%.
For `CC(=O)C1=C(O)C=C2Oc3c(C(=O)/C=C/c4cc(Cl)cc(Cl)c4)c(O)c(C)c(O)c3[C@]2(C)C1=O`, the growth in the experiment on SR leukemia was -20.5% (active); in the experiment on RPMI-8226 leukemia, -22.1% (active); in the experiment with OVCAR-8 ovarian, -24.3% (active); with OVCAR-5 ovarian, 0.163% (active); in the experiment on OVCAR-4 ovarian, 8.73% (active); in the experiment on SK-OV-3 ovarian it was -24.4% (active). In addition, the growth in the experiment on IGROV1 ovarian is -13.8% (active); in the experiment on OVCAR-3 ovarian it was -28.6% (active); in the experiment with HS 578T breast it was -16.6% (active); with NCI/ADR-RES ovarian it was -40.9% (active); in the experiment on T-47D breast, -24.4% (active); in the experiment on MDA-MB-435 melanoma, -42.2% (active). Further, the growth in the experiment on SW-620 colon is 0.897% (active); in the experiment on MCF7 breast it was -10.6% (active); in the experiment on HCT-116 colon, -15.9% (active); with HCC-2998 colon, -46.9% (active); in the experiment with KM12 colon, -6.77% (active).
Take `CC(=O)N1CC(Nc2ccc(OC(F)(F)F)cc2)=CC1=O`: the growth with SR leukemia is 25.3%; in the experiment with RPMI-8226 leukemia, 21.9%; in the experiment on OVCAR-8 ovarian it was 26.1%; in the experiment with OVCAR-5 ovarian, 92.6%; in the experiment with OVCAR-4 ovarian it was 87.2%; in the experiment on SK-OV-3 ovarian, 31.3%. Moreover, the growth in the experiment on IGROV1 ovarian is 50.3%; in the experiment on OVCAR-3 ovarian, 9.26% (active); in the experiment with HS 578T breast, 38.9%; in the experiment on NCI/ADR-RES ovarian, 15.4%; with T-47D breast, 26.2%; in the experiment on MDA-MB-435 melanoma, -27.2% (active). The growth in the experiment on SW-620 colon was 27.8%; in the experiment with MCF7 breast, 11.8%; with HCT-116 colon, 39.2%; in the experiment with HCC-2998 colon it was 60.2%; in the experiment on KM12 colon it was 23.3%.
`CNc1nc(C)c(-c2nc(Nc3cccc(S(N)(=O)=O)c3)ncc2F)s1`: the growth with SR leukemia is -18.5% (active); in the experiment on RPMI-8226 leukemia, 2.6% (active); with OVCAR-8 ovarian, 8.76% (active); with OVCAR-5 ovarian, 3.14% (active); in the experiment on OVCAR-4 ovarian it was 29.2%; in the experiment on SK-OV-3 ovarian, 8.56% (active). Besides, the growth in the experiment on IGROV1 ovarian was 4.94% (active); in the experiment with OVCAR-3 ovarian it was 10.2%; in the experiment on HS 578T breast, 3.64% (active); with NCI/ADR-RES ovarian it was 5.57% (active); with BT-549 breast, -17.1% (active); in the experiment with MDA-MB-435 melanoma, 17.6%. Besides, the growth was 8% (active) in the experiment on SW-620 colon; 1.33% (active) with MCF7 breast; 5.28% (active) with HCT-116 colon; 2.96% (active) in the experiment with HCC-2998 colon; 5.25% (active) in the experiment with KM12 colon.
Take `COc1ccc(C(=O)c2sc3nc4c(c(C(F)(F)F)c3c2N)CN(C(C)=O)CC4)cc1OC`: the growth with SR leukemia was 79.4%; with RPMI-8226 leukemia it was 57.1%; in the experiment on OVCAR-8 ovarian it was 80.9%; in the experiment with OVCAR-5 ovarian, 89.3%; in the experiment on OVCAR-4 ovarian it was 85.8%; with SK-OV-3 ovarian, 87.2%. Besides, the growth was 98.2% with IGROV1 ovarian; 95.9% in the experiment on OVCAR-3 ovarian; 81.6% with HS 578T breast; 84.7% in the experiment with NCI/ADR-RES ovarian; 99.6% in the experiment on BT-549 breast; 99.7% with MDA-MB-435 melanoma. In addition, the growth in the experiment on SW-620 colon was 100%; in the experiment on MCF7 breast, 83.4%; in the experiment on HCT-116 colon it was 89.3%; in the experiment on HCC-2998 colon it was 94.9%; with KM12 colon it was 97.6%.
Turning to `CSc1[nH]c2ncnc(N)c2c1C#N`, the growth in the experiment on SR leukemia was 99.5%; in the experiment on RPMI-8226 leukemia, 106%; with OVCAR-8 ovarian it was 115%; with OVCAR-5 ovarian, 87.4%; with OVCAR-4 ovarian, 94.2%; with SK-OV-3 ovarian, 92.7%. The growth was 92.4% in the experiment with IGROV1 ovarian; 125% in the experiment with OVCAR-3 ovarian; 130% in the experiment on HS 578T breast; 86.1% with NCI/ADR-RES ovarian; 85.9% with BT-549 breast; 102% with MDA-MB-435 melanoma. Also, the growth with SW-620 colon was 128%; in the experiment with MCF7 breast, 100%; in the experiment on HCT-116 colon, 102%; with HCC-2998 colon, 108%; in the experiment on KM12 colon it was 122%.
As for `O=C(O)c1cccnc1Br`, the growth with SR leukemia is 89.4%; with RPMI-8226 leukemia, 112%; in the experiment with OVCAR-8 ovarian it was 106%; with OVCAR-5 ovarian it was 101%; with OVCAR-4 ovarian, 102%; with SK-OV-3 ovarian it was 94.4%. Also, the growth in the experiment with IGROV1 ovarian was 98.1%; in the experiment on OVCAR-3 ovarian, 104%; in the experiment on HS 578T breast, 110%; in the experiment with NCI/ADR-RES ovarian, 99.3%; with BT-549 breast, 110%; with MDA-MB-435 melanoma, 102%. For the same molecule, the growth was 110% with SW-620 colon; 96.8% in the experiment with MCF7 breast; 98.1% with HCT-116 colon; 98.5% in the experiment with HCC-2998 colon; 113% with KM12 colon.
